# Measured potencies and affinities stand elsewhere.
# Key:
# Staphylococcus aureus = conditions: Concentration 32 ug.mL-1; ASSAY_TEST Inhibition of Bacterial Growth; detection method Absorption (OD600); MEDIA CAMHB; plate type 384well; NBS; CORNING #3640; time 18 hr
# Escherichia coli = conditions: Concentration 32 ug.mL-1; ASSAY_TEST Inhibition of Bacterial Growth; detection method Absorption (OD600); MEDIA CAMHB; plate type 384well; NBS; CORNING #3640; time 18 hr
smiles,measurement,setting,value
[N-]=[N+]=NC[C@H]1OC(O)[C@@H](O)[C@@H]1O (some centres not stated),Inhibition,Staphylococcus aureus,29.31%
same,Inhibition,Escherichia coli,18.39%
